High-throughput results from PubChem BioAssay.
Shn3 3UTR inh – reduction of Shn3 3'UTR firefly luciferase signal, primary screen, Schnurri-3 inhibitor project, cell-based, Clone20 osteoblasts, set 2; Clone20 osteoblast Shn3 3'UTR firefly luciferase, 24 h; inhibition, % at 12.5 µM; actives 0.52% (n = 360,000); AID 588674, 2011;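 active = mean inhibition of at least 75% with every replicate also reaching 75%; inconclusive = mean inhibition at least 75% but some replicate below; inactive = mean inhibition below 75%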;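 also: 0% = median of neutral control wells and 100% = pilot-screen positive control compound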
MITF TRPM1 inh – inhibitors of MITF-dependent TRPM1 promoter reporter, primary screen, cell-based, SK-MEL-5, single point, luciferase. SK-MEL-5 TRPM1 promoter luciferase, 24 h. inhibition, % at 12.5 µM. actives 0.83% (n = 330,000);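 active = mean inhibition across replicates of 60% or more, whatever share of single replicates reaches that level; inconclusive = some that reach 60%, reason not given; inactive = mean inhibition across replicates below 60%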
TWEAK-Fn14 inh – inhibitors of TWEAK-Fn14 signaling, primary screen, luciferase reporter cells, uHTS | actives 2% (n = 360,000) | AID 1159606, 2016 | inhibition, % at 10 µM | TWEAK-stimulated Fn14 reporter cells, luciferase luminescence, 8 h; in the data active = inhibition above about 50%
HIF-2a inh – HIF-2a reporter inhibitors, primary screen, luminescence, 786-0 RCC cells; 786-0 RCC cells HIF-2a reporter, luciferase luminescence, overnight; inhibition, % at 18.8 µM; actives 0.72% (n = 360,000); AID 624352, 2012;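 active = inhibition of the luminescence signal of 40% or more relative to plate controls, in a single-dose primary screen at 18.75 µM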
TROY signal inh – inhibitors of TROY-driven NF-kB signaling, primary screen, Q293 LMP1-TROYcd cells, NF-kB luciferase, uHTS; Q293 LMP1-TROYcd NF-kB luciferase reporter, 4 h; inhibition, % at 10 µM; actives 0.98% (n = 360,000); AID 1347056, 2019;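 active = compounds whose plate-normalised and pattern-corrected inhibition of the luciferase reporter signal at the single screening dose is 50% or more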
EBV LMP1 NFkB – EBV LMP1-driven NF-kappaB luciferase reporter inhibitors, primary screen, cell-based, luminescence, single point. actives 0.69% (n = 350,000). inhibition, % at 12.5 µM. LMP1-induced NF-kappaB luciferase reporter cells; in the data active = inhibition above about 41%; inconclusive = no clear call, values can overlap the other calls;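 also: 0% = neutral control wells and 100% = reference inhibitor control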
Mdm2-MdmX confirm – retested Mdm2-MdmX interaction blockers, confirmation, cell-based, luminescence, single concentration, set 2; SaOS-2 split-luciferase Mdm2/MdmX complementation; actives 99% (n = 740); AID 504601, 2011; shares compounds with HIF-2a inh; inhibition, % at 8 µM;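 active = mean inhibition of the luminescence signal across two replicates at or above 26 percent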
HIF-2a inh conf – HIF-2a reporter inhibitor retest, confirmation, luminescence, 786-0 RCC cells; shares compounds with HIF-2a inh; HIF-2a luciferase reporter luminescence, overnight; actives 56% (n = 1,800); AID 651580, 2012; inhibition, % at 18.8 µM;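 active = mean inhibition across four replicates of at least 40 percent at the single tested concentration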
HIF-1a counter – HIF-1a luciferase reporter signal reduction – MiaPaCa-2 cells, single concentration, counter-screen for HIF-2a inhibitor project, confirmation; inhibition, % at 18.8 µM; actives 72% (n = 1,800); shares compounds with HIF-2a inh; MiaPaCa-2 HIF-1a luciferase reporter, desferoxamine, overnight; AID 651589, 2012;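 active = mean inhibition of the reporter signal across four replicates at the single tested dose of 50% or more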
Starred values were filed as active, the others as inactive; ? = inconclusive; / = no result given. Sampled rows, rich in hits. Any-hit rate of the full collection: about 3.4%.

SMILES | Shn3 3UTR inh | MITF TRPM1 inh | TWEAK-Fn14 inh | HIF-2a inh | TROY signal inh | EBV LMP1 NFkB | HIF-2a inh conf | HIF-1a counter | others
C=CCOc1ccc(/C=C/C(=O)N2CCCN(S(=O)(=O)c3c(C)noc3C)CC2)cc1 | 15 | -3 | -23 | -8 | 4 | -3 | / | /
CCC(C)c1ccc(OCc2ccc(C(=O)O)o2)cc1 (stereo not drawn) | -22 | 5 | 3 | 55* | -97 | 6 | 33 | -66
O=C(CCN1C(=O)/C(=C/c2ccccc2)SC1=S)Nc1cccnc1 | 15 | -11 | -25 | 10 | 14 | -5 | / | /
O=C(NC1CCCCC1)c1n[nH]c2c1CCCCC2 | 48 | / | 99* | 44* | 83* | 54* | 75* | 74*
S=C(Nc1ccc2nsnc2c1)NC1CCCCC1 | -27 | -48 | 6 | -215 | -70 | -26 | / | /
ClC(Cl)(c1nnnn1-c1ccccc1)c1nnnn1-c1ccccc1 | 82 | 36 | 18 | 52* | 59* | -5 | 38 | 26
Cc1ccc(CSc2nnc(-c3ccncc3)n2C)cc1 | 3 | -14 | -5 | -6 | 4 | -20 | / | /
Cc1ccc(NC(=O)c2cc([N+](=O)[O-])ccc2N2CCOCC2)cc1S(=O)(=O)N1CCOCC1 | 6 | -8 | 2 | 14 | 14 | 9 | / | /
N#CC(c1cccc(Cl)c1)c1ccc2c(C(F)(F)F)cc(C(F)(F)F)nc2n1 (stereo not drawn) | 88* | 74* | 45 | 14 | 64* | 35 | / | / | Mdm2-MdmX confirm=102*
Cc1ccc(-c2cn(-c3ccccc3)c3[n+]2CCCS3)cc1 | 77 | 43 | 25 | 17 | 10 | 4 | / | /
CC(C)(C)OC(=O)N1Cc2ccccc2C[C@H]1C(=O)NCC(=O)Nc1ccc2c(c1)OCCO2 | 31 | -5 | 96* | 47* | 82* | 44* | 58* | 81*
O=S1(=O)C=C(Sc2nc3cc(Cl)ccc3o2)c2ccccc21 | 100* | 68* | 64* | -4 | 28 | -9 | / | / | Mdm2-MdmX confirm=103*
CCCCC(NC(=O)CCc1c(C)c2cc3c4c(oc3c(C)c2oc1=O)CCCC4)C(=O)O (stereo not drawn) | 25 | -1 | 43 | 53* | 0 | 4 | 55* | 35
CC(=O)c1ccc(OC(=O)COc2ccccc2Cl)cc1 | 3 | 3 | 10 | 14 | 7 | 1 | / | /
COc1ccccc1N1CCN(S(=O)(=O)CCNC(=O)C2CCCCC2)CC1 | -3 | 4 | -24 | 8 | -16 | 3 | / | /
COc1cccc(-n2nc(C#N)c(Cl)cc2=O)c1 | 96* | 91* | 29 | 96* | 83* | 12 | / | / | Mdm2-MdmX confirm=104*
Cc1cc(N/N=C/c2ccc(O)cc2)c2cccc(C)c2n1 | 0 | 51 | -59 | 11 | -73 | 6 | / | /
Cn1cnnc1SCC(=O)Nc1sc2c(c1C#N)CCCCC2 | -41 | -13 | 4 | -83 | -1 | -36 | / | /
O=C(N/N=C/c1ccc[nH]1)c1ccc(COc2cccc3cccnc23)cc1 | 90* | 46 | 85* | 25 | 48 | 47* | / | / | Mdm2-MdmX confirm=97*
CC(C)C(=O)c1cn(CC(=O)NCC2CCCO2)c2ccccc12 (stereo not drawn) | -16 | -12 | 14 | 8 | 0 | 4 | / | /
COC(=O)C12OCC34C(CC5C(C)=C(O)C(=O)CC5(C)C3C(O)C1O)OC(=O)C(OC(=O)C=C(C)C)C24 (stereo not drawn) | 99* | 72* | 95* | 68* | 85* | 85* | 60* | 105*
Fc1ccc(-c2nnc(NC3=NCCCCC3)o2)cc1 | 58 | 62* | 99* | 67* | 77* | 65* | 75* | 66*
O=C(CNC(=O)c1ccccc1)N/N=C/c1cccs1 | -12 | 6 | -9 | -20 | 12 | 4 | / | /
O=C(/C=C/[C@H]1O[C@@H](n2cnc3c(NC(=O)c4ccccc4)ncnc32)[C@H](O)[C@@H]1O)NCc1cccc2ccccc12 | 16 | / | -17 | 3 | 7 | / | / | /
O=C(Nc1cccc(Cl)c1N1CCOCC1)c1cccs1 | 13 | -6 | 2 | 2 | 3 | 9 | / | /
SMILES | Shn3 3UTR inh | MITF TRPM1 inh | TWEAK-Fn14 inh | HIF-2a inh | TROY signal inh | EBV LMP1 NFkB | HIF-2a inh conf | HIF-1a counter | others
O=C(O)c1ccc(N/N=C/c2ccc3nccnc3c2)cc1 | 80 | 99* | 102* | 91* | 54* | 82* | 96* | 83*
O=C1NC(=S)N/C1=C/C=C/c1ccccc1 | -27 | -17 | -4 | -187 | -27 | -4 | / | /
Cc1ccc(CCNC(=O)C2CCCN(S(=O)(=O)N3CC(C)CC(C)C3)C2)cc1 (stereo not drawn) | 4 | -4 | 22 | 12 | -15 | -3 | / | /
CC(C)C[C@H]1COc2cccc(N(C)CCO)c2S(=O)(=O)N1 | / | / | 9 | -1 | -2 | / | / | /
COc1ccc(CN2C(=O)C3C4C=CC(C4)C3C2=O)cc1 (stereo not drawn) | -11 | -10 | 3 | 9 | -12 | -11 | / | /
COc1cc(OC)c(OC)cc1/C=C/C(=O)c1ccc(NS(=O)(=O)c2ccc(C)cc2)cc1 | 15 | 20 | 62* | 59* | 36 | 11 | 34 | 50*
O=C1c2cccnc2C(=O)N1C1CCCCC1 | -7 | 4 | 0 | 7 | 13 | -2 | / | /
CC(C)(C)c1ccc(C(O)CCCN2CCC(C(O)(c3ccccc3)c3ccccc3)CC2)cc1 (stereo not drawn) | 97* | 94* | -26 | 97* | 2 | -7 | -1 | 108*
CC(CCc1ccccc1)NC(=O)c1ccccc1 (stereo not drawn) | 10 | -7 | 0 | -21 | -4 | -5 | / | /
CCOc1ccc(OCc2cccc(C(=O)N3CCCCCC3)c2)cc1 | 44 | 52 | -16 | 44* | -46 | 53* | 28 | -70
Cc1nn(-c2ccccc2)c(Cl)c1/C=N/Nc1ccc(Cl)c(C(=O)O)c1 | 40 | 55 | -11 | 61* | -74 | 18 | 56* | -56
COC(=O)c1nn(-c2ccc3c(c2)CCN3C(C)=O)cc1O | 62 | 72* | 103* | 78* | 76* | 55* | -131 | 46
CCOC(=O)c1ccc2nc(Nc3nc4ccc(F)cc4s3)sc2c1 | 35 | 96* | 99* | 91* | 87* | 24 | 93* | 73*
